# High-throughput results from PubChem.
# Tau fil binding = qHTS Assay for Tau Filament Binding. Microtubule-associated protein tau (Homo sapiens), P10636. recombinant tau filaments, thioflavin S fluorescence, 15 h; filaments grown with octadecylsulfate alongside compound. Potency, µM (top dose mostly 57.1 µM), without a hit: top-dose activity change, negative = inhibition. 71,000 tested, 2% active. AID 596, 2007;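 further: potency means the concentration at half of the fitted maximal effect; on the % scale 0 is the no-effect control and ±100 the full control effect; actives lower thioflavin S fluorescence by blocking filaments or displacing dye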
#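 Assay mix: 1 uM His-tagged tau, 30 uM sodium octadecylsulfate, thioflavine S dye in HEPES/NaCl/DTT buffer. Compound is added prior to the inducer. Fluorescence after 15 h at 37 C.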
# HBB splice mod = qHTS Assay for Modulators of Hemoglobin Beta Chain Splicing | HBB splicing reporter cell assay, activation; EGFP reporter with mutant IVS2-654 intron; response scale: normalised to 500 nM splice-correcting PNA | Potency, µM (series often up to 46.1 µM), inactives show at the highest dose activation, hits mostly activators | 65,000 tested, 0.06% active; further: potency means the concentration at half of the fitted maximal effect; 0% is about no effect
#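 Compounds were applied for 2 days to HeLa EGFP-654 cells, 500/well in Optimem with 2% FCS. The reporter's EGFP is disrupted by mis-splicing of beta-globin intron IVS2-654. Readout: summed well GFP fluorescence from 488 nm laser scanning; reference was 500 nM antisense […] 654 PNA.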
# Ub-GFP proteasome = Ubiquitin-GFP Assay | Ubiquitin-GFP reporter cells, proteasome inhibition, GFP fluorescence; response scale: untreated = 0%, 10 µM MG-132 = 100% | Potency, µM (highest dose often 45.9 µM), without a hit: at the top dose activation (GFP accumulation), actives largely listed as activators | 67,000 tested, under 10 active | AID 526, 2006; active means well fitted activation curve with a large enough effect, not every such curve was filed as active; inconclusive means small, poorly fitted or top-dose-only effect, or another doubt; inactive means no such curve, though single readings can be large or run the other way; further: potency means the concentration at half of the fitted maximal effect
#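 Reporter cells (U2OS, ubiquitin-G76V-GFP fusion) are plated overnight, then treated 4 hr at 37 °C with compound titrations from 46 uM down to 2.9 nM. Activity is scaled against untreated cells and 10 uM MG-132.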
# 15-hLO inh = qHTS Assay for Inhibitors of 15-hLO (15-human lipoxygenase). Polyunsaturated fatty acid lipoxygenase ALOX15 (Homo sapiens), P16050. purified 15hLO-1, xylenol orange hydroperoxide absorbance. Potency, µM (titrated, usually from 57.1 µM), for the others: top-dose activity change, negative = inhibition, actives largely listed as inhibitors. 74,000 tested, 1.4% active. AID 887, 2007; further: potency means the concentration at half of the fitted maximal effect; on the % scale 0 is the no-effect control and ±100 the full control effect; nearly all actives have a fitted effect of over 55% in size
# Target sequence (P16050 whole entry, looked up): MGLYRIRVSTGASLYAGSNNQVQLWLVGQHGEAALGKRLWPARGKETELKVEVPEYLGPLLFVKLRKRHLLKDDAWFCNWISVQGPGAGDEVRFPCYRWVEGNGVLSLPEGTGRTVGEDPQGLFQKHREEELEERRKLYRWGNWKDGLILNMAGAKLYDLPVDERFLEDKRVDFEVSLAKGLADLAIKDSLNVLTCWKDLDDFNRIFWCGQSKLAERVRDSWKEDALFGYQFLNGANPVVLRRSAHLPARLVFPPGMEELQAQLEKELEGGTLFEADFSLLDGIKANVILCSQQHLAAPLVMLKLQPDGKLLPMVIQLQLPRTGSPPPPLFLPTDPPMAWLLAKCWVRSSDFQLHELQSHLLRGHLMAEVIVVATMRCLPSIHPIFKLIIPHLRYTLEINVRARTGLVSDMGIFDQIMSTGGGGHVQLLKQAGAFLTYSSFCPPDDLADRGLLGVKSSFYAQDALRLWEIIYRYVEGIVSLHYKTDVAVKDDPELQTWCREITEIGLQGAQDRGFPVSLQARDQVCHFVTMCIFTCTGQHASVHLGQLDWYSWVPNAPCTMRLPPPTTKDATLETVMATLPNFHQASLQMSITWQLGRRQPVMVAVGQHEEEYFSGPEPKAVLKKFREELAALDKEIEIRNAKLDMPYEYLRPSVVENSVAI
#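 Purified human 15hLO-1 (40 nM final) in 25 mM Hepes pH 7.5, 0.01% Triton X-100 was preincubated with compound 15 min at room temperature, then reacted 6 min with 50 uM arachidonic acid; hydroperoxide detected by Fe-XO, 573/405 nm absorbance ratio.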
# DNA Pol III inh = qHTS Assay for Inhibitors of DNA Polymerase III Holoenzyme System; reconstituted DNA polymerase III holoenzyme replication, biochemical; Potency, µM (top dose mostly 57.1 µM), without a hit: at the highest dose activity change, negative = inhibition; AID 603, 2007; 71,000 tested, 0.25% active; further: potency means the concentration at half of the fitted maximal effect; on the % scale 0 is the no-effect control and ±100 the full control effect
#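 Reconstituted *E. coli* holoenzyme (0.35 nM Pol III, 1 nM beta, 154 nM SSB, 2 nM primase) was preincubated with compound for 15 min at RT. Synthesis on 1.4 nM ssM13Gori ran 35 min, then was stopped with PicoGreen/EDTA and read as dsDNA fluorescence.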
# Epigenetic mod = qHTS Assay for Epigenetic Modulators; mouse C127i GFP locus derepression, cytometry, 30 h; Potency, µM (highest dose often 46.1 µM), for inactives: at the top dose GFP derepression (activation); 68,000 tested, 0.09% active; AID 597, 2007; further: % of control where 0% means no effect
#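 Derepression screen: silenced CMV-GFP reporter in murine C127i cells, 30 h compound incubation at 37 C, washed cells imaged by laser-scanning cytometer to enumerate GFP-expressing objects of 20 to 120 um.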
# * marks the source's active call; other numbers are inactive results; i = inactive; ? = inconclusive; / = no result given; [ ] = remark or other dose. This is a sample that favours compounds with a hit; in the whole collection about 3.2% have one here. Unless noted, the call rests on the fitted dose curve; in most records, active means well fitted curve in the direction sought with a large enough effect; inconclusive means small, poorly fitted or top-dose-only effect, or another doubt; inactive means no such curve, though single readings can be large; an effect the other way counts as inactive or inconclusive.
SMILES,Tau fil binding,HBB splice mod,Ub-GFP proteasome,15-hLO inh,DNA Pol III inh,Epigenetic mod
CN1CCN(C(=O)CSc2nc(-c3ccncc3)ccc2C#N)CC1,/,/,/,/,/,5%[20.6 µM]
CC1CC(C)CN(CCC(=O)Nc2cccc(Cl)c2)C1 (stereo unspecified),20µM*,-1%,-4%,2%,-8%,0%
O=C(O)/C(Cc1cn[nH]n1)=N\O,4%[11.4 µM],2%[9.22 µM],4%[9.17 µM],-3%[11.4 µM],-1%[11.4 µM],7%[9.22 µM]
COc1ccc(Nc2cc(C(=O)NCCCN3CCN(C)CC3)c3ccccc3n2)cc1OC,16µM*,0%,29%,-6%,-2%,-1%
O=C(NCCN1CCCCC1)c1ccc(Cc2nc3ccccc3[nH]2)cc1,/,/,/,4%,/,/
Nc1c(C(=O)N2CCCCC2)sc(=S)n1-c1ccccc1,-11%,0%,-7%,10µM*,-2%,-2%
Cn1c(=O)c2c(nc(C(=N)SCC(=O)O)n2C)n(C)c1=O,307%[11.4 µM],4%[9.22 µM],2%[9.17 µM],-12%[11.4 µM],-10%[11.4 µM],-6%[9.22 µM]
Cc1ccc2c(c1)NCCO2,32µM*,-1%,-3%,-15%,-7%,3%
COc1ccc(CCn2c(=N)c(C(=O)NCc3ccco3)cc3c(=O)n4ccccc4nc32)cc1OC,/,/,/,/,/,-2%[20.6 µM]
CN(C)c1ccc(N=Nc2cccc3ccoc23)cc1,4µM*,4%[9.22 µM],1%[9.17 µM],-12%[11.4 µM],-8%[11.4 µM],0%[9.22 µM]
CCN(CC)c1ccc(/C=N/NC(=O)c2ccc(O)cc2)cc1,/,-2%,/,?,/,/
c1cc2c(cc1C(N1CCNCC1)N1CCNCC1)OCO2,-4%[11.4 µM],1%[9.22 µM],7%[9.17 µM],6%[11.4 µM],-2%[11.4 µM],-1%[9.22 µM]
O=C1C2C3CCCC3=C3CCCC3C2C(=O)N1c1ccc(F)cc1 (stereo unspecified),56%,0%[57.5 µM],6%,3.2µM*,6%,2%
N[C@@H]1C=CC=C(C(=O)O)C1,3%,1%,-5%,-7%,-3%,0%
COc1ccc(N2CCN(C(=O)c3ccc(NS(=O)(=O)c4ccccc4)cc3)CC2)cc1,-1%,-2%,-3%,5µM*,3%,-2%
Cc1ccnc(NC(=O)C2CCN(S(=O)(=O)c3cccc4nsnc34)CC2)c1,-86%,-1%,10%,-4%,-5%,0%
COc1ccccc1CNc1nc2ccccc2n1CCN1CCCCC1,7%,0%,0%,-3%,-1%,0%
O=C(CSc1nc2scc(-c3ccco3)c2c(=O)n1-c1ccccc1)N1CCOCC1,240%,11%,-4%,1.6µM*,-9%,3%
CCCOc1ccc(N2C(=O)CC(N(O)c3ccccc3)C2=O)cc1 (stereo unspecified),25µM*,-2%[57.5 µM],0%,-15%,5%,0%
Cn1cccc1C(=O)N1CCC2(CC1)CCN(c1ccc(-c3ccccc3)cc1)CC2,16µM*,-2%,-2%,-10%,15%,0%[9.22 µM]
CC(C)c1ccc(C2CC(=O)N3CN(Cc4ccco4)CSC3=C2C#N)cc1 (stereo unspecified),?,-2%[0.369 µM],0%,13µM*,-6%,-2%
COc1ccccc1CNc1ncnc2ccc(-c3cccc(C#N)c3)cc12,i,-1%,-8%,-10%,-7%,1%[9.22 µM]
Fc1ccc(-c2nnc3ccc(N4CCc5ccccc5C4)nn23)cc1,170%,-1%,0%,25µM*,-8%,-2%
CN(C)c1ccc(NC(=O)c2ccc(COc3cccc(Cl)c3)o2)cc1,7.9µM*,-1%,8%,-12%,5%,-1%
Cc1ccc2c(c1)c1c3n2CCN[C@H]3CCC1,?,1%[20.6 µM],0%,-14%[25.6 µM],-3%,0%
SMILES,Tau fil binding,HBB splice mod,Ub-GFP proteasome,15-hLO inh,DNA Pol III inh,Epigenetic mod
Cc1ccc(O)c(-c2cc(-c3ccccc3C)[nH]n2)c1,25µM*,1%,-2%,16µM*,4%,-3%
CC(=O)C(Sc1nn(C)c(=S)s1)C(=O)Nc1ccccc1 (stereo unspecified),9%,5%[1.84 µM],-3%,7.9µM*,-2%,-2%
CCOC(=O)c1c(C)nc2c3ccccc3ccn12,54%,-1%,-3%,16µM*,-5%,-3%
CC(C)Oc1ccc(C2c3c(oc4ccccc4c3=O)C(=O)N2CCCN2CCOCC2)cc1 (stereo unspecified),16µM*,3%,8%,-9%,-1%,-3%
COCCOC(=O)C(C#N)c1nc2ccccc2nc1N1CCN(Cc2ccccc2)CC1 (stereo unspecified),?,3%[0.369 µM],-3%,-8%,-4%,2%
C=C/C(C)=C/[C@]1(C)SC(=O)C(C)=C1O,-4%,1%,3%,-4%,-13%,1%
CCCCCCC#Cc1cc(OC)c(OC)cc1C(N1CC(C)c2ccccc21)N1CC(C)c2ccccc21 (stereo unspecified),/,4%[9.22 µM],/,?,/,/
O=C(Nc1ccccc1)N1CC=C(c2ccccc2)CC1,?,0%,1%,25µM*,-4%,0%
c1ccc(N2CCN(c3nc4cc5c(cc4s3)OCO5)CC2)cc1,-1%,1%[57.5 µM],1%,13µM*,-9%,0%
CN1C(=O)CSc2ccc(NC(=O)N3CCOCC3)cc21,?,4%[0.369 µM],/,?,-8%,0%
O=C1C=C[C@@H](O)[C@@H]2[C@H]3C(=O)N(c4ccc(F)cc4F)C(=O)[C@@H]3CC[C@@H]12,/,1%[9.22 µM],/,-2%[11.4 µM],/,/
Nc1ccc(CCNc2ncnc3c2ncn3[C@@H]2O[C@@H](CO)[C@H](O)[C@@H]2O)cc1,0%,0%,4%,4%,-11%,-2%
Oc1ccc2cc(SSc3ccc4cc(O)ccc4c3)ccc2c1,-17%,-2%,/,?,-13%,/
COc1cccc2c1NC(C(=O)O)C1CC=CC21 (stereo unspecified),-22%,/,-3%,-26%,25µM*,0%
O=c1c(-c2ccc(F)cc2)nc2cnc(N3CCNCC3)nc2n1Cc1ccc(F)cc1,?,-2%,-8%,1%,-9%,3%[9.22 µM]
COc1ccc(C2C(C(C)=O)=C(C)N=c3s/c(=C\c4ccco4)c(=O)n32)c(OC)c1 (stereo unspecified),-119%,-4%,19%,?,4%,2%
O=C(Nc1cccc(C(=O)N2CCCCCC2)c1)c1ccco1,3%,-2%,4%,8%,-1%,0%
C=CCOc1ccccc1/C=c1\sc2nc(=O)c(C)nn2c1=O,25µM*,0%,0%,-19%,1%,0%
CCCCCCNC(=O)Nc1ccc(S(=O)(=O)Nc2ccc(CCNC[C@H](O)COc3ccc(O)cc3)cc2)cc1,/,-1%,/,7.9µM*,/,/
